The AC50 is the concentration giving half of the maximal activity seen.

In PubChem BioAssay (EPA / NIEHS) one finds AC50 and outcome data, which are given here for three compounds.

The structures appear in SMILES notation. Calls of active or inactive are those of the source. How the source made its calls: active means hit-call score of the fitted dose curve at least 0.9, where 1 is the maximum; inactive means score below 0.9.

Settings in all cases: mRNA level, 48 h; actives raise or lower the signal
Read-out in assay [1]: Insulin Like Growth Factor 1 (IGF1), IGF1 (gene 3479)
Kind of assay: LTEA_HepaRG_IGF1: Life Technologies and Expression Analysis (LTEA) Assay for Insulin Like Growth Factor 1 (IGF1) using HepaRG (AID 2283506). Put shortly: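 Differentiated HepaRG cells in serum-free induction medium, exposed 48 h in duplicate to 8 half-log concentrations up to 100 uM in 0.5% DMSO. IGF1 mRNA by Fluidigm qRT-PCR, normalised to ACTB, GAPDH and POLR2A.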

Read-out in assay [2]: Intercellular Adhesion Molecule 1 (ICAM1), ICAM1 (gene 3383)
Nature of the assay: LTEA_HepaRG_ICAM1: Life Technologies and Expression Analysis (LTEA) Assay for Intercellular Adhesion Molecule 1 (ICAM1) using HepaRG (AID 2283507). In short, it runs like this:
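Differentiated human HepaRG cells in serum-free induction medium exposed 48 h in duplicate to 8 half-log concentrations (top 100 uM, 0.5% DMSO). ICAM1 mRNA quantified by TaqMan qRT-PCR, normalized to ACTB, GAPDH and POLR2A; bidirectional fitting versus DMSO.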

Read-out in assay [3]: Insulin-like growth factor-binding protein 1 (IGFBP1), IGFBP1 (gene 3484)
Kind of assay: LTEA_HepaRG_IGFBP1: Life Technologies and Expression Analysis (LTEA) Assay for Insulin-like growth factor-binding protein 1 (IGFBP1) using HepaRG (AID 2283508). In short, it runs like this:
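HepaRG cells, plated 48 h then switched to serum-free induction medium, exposed in duplicate for 48 h to 8-point half-log series from 100 uM in 0.5% DMSO. mRNA measured by qRT-PCR, normalized to ACTB/GAPDH/POLR2A; bidirectional fit versus DMSO.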

Read-out in assay [4]: Interleukin 6 (IL6), IL6 (gene 3569)
Kind of assay: LTEA_HepaRG_IL6: Life Technologies and Expression Analysis (LTEA) Assay for Interleukin 6 (IL6) using HepaRG (AID 2283509). In short, it runs like this: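 HepaRG cells exposed in duplicate for 48 h to eight half-log concentrations, top 100 uM, in 0.5% DMSO serum-free induction medium. mRNA measured by qRT-PCR, normalized to ACTB, GAPDH and POLR2A. Bidirectional fit versus DMSO.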

Read-out in assay [5]: Interleukin 6 Receptor (IL6R), IL6R (gene 3570)
Kind of assay: LTEA_HepaRG_IL6R: Life Technologies and Expression Analysis (LTEA) Assay for Interleukin 6 Receptor (IL6R) using HepaRG (AID 2283510).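 On AC50: TaqMan qRT-PCR signal normalized to ACTB GAPDH and POLR2A housekeeping genes.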 In short, it runs like this:
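Differentiated HepaRG cells, plated 48 h, then exposed in duplicate for 48 h in serum-free induction medium to 8 half-log concentrations (top 100 uM, 0.5% DMSO). IL6R mRNA measured by TaqMan qRT-PCR, normalized to ACTB/GAPDH/POLR2A; bidirectional fit vs DMSO.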

Read-out in assay [6]: Potassium channel subfamily K member 1 (KCNK1), KCNK1 (gene 3775)
Kind of assay: LTEA_HepaRG_KCNK1: Life Technologies and Expression Analysis (LTEA) Assay for Potassium channel subfamily K member 1 (KCNK1) using HepaRG (AID 2283511). In short, it runs like this:
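Differentiated HepaRG cells, 48 h exposure in serum-free induction medium with 0.5% DMSO; 8 concentrations, half-log from 100 uM, duplicate. KCNK1 mRNA by qRT-PCR, normalized to ACTB, GAPDH, POLR2A; bidirectional fit vs DMSO.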

Read-out in assay [7]: JUN Transcription Factor, JUN (gene 3725)
Nature of the assay: LTEA_HepaRG_JUN: Life Technologies and Expression Analysis (LTEA) Assay for JUN Transcription Factor using HepaRG (AID 2283513). In short, it runs like this:
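HepaRG cells, 48 h post-plating, exposed 48 h in serum-free induction medium to 8-point half-log series (top 100 uM, 0.5% DMSO), duplicate; mRNA by qRT-PCR (TaqMan, Fluidigm), normalized to ACTB/GAPDH/POLR2A; bidirectional fit vs DMSO.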

Read-out in assay [8]: Lipase C (LIPC), LIPC (gene 3990)
Kind of assay: LTEA_HepaRG_LIPC: Life Technologies and Expression Analysis (LTEA) Assay for Lipase C (LIPC) using HepaRG (AID 2283514). In short, it runs like this:
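HepaRG cells, 48 h after plating, treated in duplicate for 48 h in serum-free induction medium over 8 half-log concentrations from 100 uM, 0.5% DMSO. LIPC mRNA by TaqMan qRT-PCR normalized to ACTB/GAPDH/POLR2A; bidirectional fit versus DMSO.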

Read-out in assay [9]: Lipoprotein lipase (LPL), LPL (gene 4023)
Nature of the assay: LTEA_HepaRG_LPL: Life Technologies and Expression Analysis (LTEA) Assay for Lipoprotein lipase (LPL) using HepaRG (AID 2283515). Put shortly: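 Differentiated HepaRG cells, plated 48 h, then exposed 48 h in serum-free induction medium to 8 concentrations (top 100 uM, half-log steps) in 0.5% DMSO, duplicate. LPL mRNA measured by qRT-PCR, normalized to ACTB, GAPDH and POLR2A.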

Read-out in assay [10]: MicroRNA 122 (MIR122), gene 406906
Nature of the assay: LTEA_HepaRG_MIR122: Life Technologies and Expression Analysis (LTEA) Assay for MicroRNA 122 (MIR122) using HepaRG (AID 2283516). Further: the transcript read is the microRNA miR-122. In short, it runs like this:
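Differentiated human HepaRG cells in serum-free induction medium exposed 48 h to 8 half-log concentrations from 100 uM in 0.5% DMSO, duplicate. MIR122 quantified by Fluidigm TaqMan qRT-PCR, normalised to ACTB, GAPDH, POLR2A; fold change fitted bidirectionally versus DMSO.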

Read-out in assay [11]: matrix metalloproteinase-10 (MMP10), MMP10 (gene 4319)
Kind of assay: LTEA_HepaRG_MMP10: Life Technologies and Expression Analysis (LTEA) Assay for matrix metalloproteinase-10 (MMP10) using HepaRG (AID 2283517). In short, it runs like this: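 Differentiated HepaRG cells in serum-free induction medium exposed 48 h in duplicate to 8-point half-log series up to 100 uM in 0.5% DMSO. mRNA quantified by qRT-PCR, normalised to ACTB, GAPDH, POLR2A; bidirectional fit versus DMSO.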

Read-out in assay [12]: matrix metalloproteinase-3 (MMP3), MMP3 (gene 4314)
Nature of the assay: LTEA_HepaRG_MMP3: Life Technologies and Expression Analysis (LTEA) Assay for matrix metalloproteinase-3 (MMP3) using HepaRG (AID 2283519). In short, it runs like this: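 HepaRG cells (~100,000/well) in serum-free induction medium were dosed in duplicate for 48 h with an 8-point half-log series from 100 uM, 0.5% DMSO. MMP3 mRNA was quantified by Fluidigm TaqMan qRT-PCR, normalized to three housekeeping genes.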

Read-out in assay [13]: Paternally Expressed 10 (PEG10), PEG10 (gene 23089)
Nature of the assay: LTEA_HepaRG_PEG10: Life Technologies and Expression Analysis (LTEA) Assay for Paternally Expressed 10 (PEG10) using HepaRG (AID 2283520). In short, it runs like this: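 Differentiated HepaRG cells exposed 48 h in serum-free induction medium to eight half-log concentrations topping at 100 uM, 0.5% DMSO, in duplicate. PEG10 mRNA quantified by TaqMan qRT-PCR, normalized to ACTB, GAPDH and POLR2A; bidirectional fit versus DMSO.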

Read-out in assay [14]: Protein phosphatase 2A (PPP2R4), PTPA (gene 5524)
Nature of the assay: LTEA_HepaRG_PPP2R4: Life Technologies and Expression Analysis (LTEA) Assay for Protein phosphatase 2A (PPP2R4) using HepaRG (AID 2283522). In short, it runs like this: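 Differentiated human HepaRG cells in serum-free induction medium were exposed 48 h to 8 concentrations (top 100 µM, half-log steps, duplicate) in 0.5% DMSO. PPP2R4 mRNA was measured by TaqMan qRT-PCR, normalised to ACTB, GAPDH and POLR2A, and fitted bidirectionally versus DMSO.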

Read-out in assay [15]: Phosphatase and tensin (PTEN), PTEN (gene 5728)
Kind of assay: LTEA_HepaRG_PTEN: Life Technologies and Expression Analysis (LTEA) Assay for Phosphatase and tensin (PTEN) using HepaRG (AID 2283523). Put shortly: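 HepaRG cells, 48 h after plating, exposed in duplicate for 48 h in serum-free induction medium to 8 half-log concentrations up to 100 uM (0.5% DMSO). PTEN mRNA by qRT-PCR, normalized to ACTB, GAPDH, POLR2A; bidirectional fit versus DMSO.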

Read-out in assay [16]: solute carrier (SLC22A1), SLC22A1 (gene 6580)
Kind of assay: LTEA_HepaRG_SLC22A1: Life Technologies and Expression Analysis (LTEA) Assay for solute carrier (SLC22A1) using HepaRG (AID 2283524). Put shortly: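 Differentiated human HepaRG cells in serum-free induction medium, exposed 48 h in duplicate to 8-point half-log series from 100 µM top in 0.5% DMSO. SLC22A1 mRNA by TaqMan qRT-PCR normalized to ACTB, GAPDH, POLR2A; bidirectional fit versus DMSO.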

Read-out in assay [17]: Pyruvate Dehydrogenase Kinase 4 (PDK4), PDK4 (gene 5166)
Nature of the assay: LTEA_HepaRG_PDK4: Life Technologies and Expression Analysis (LTEA) Assay for Pyruvate Dehydrogenase Kinase 4 (PDK4) using HepaRG (AID 2283525). Put shortly: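 HepaRG cells plated 48 h, then switched to serum-free induction medium and exposed in duplicate for 48 h to 8 half-log concentrations from 100 uM in 0.5% DMSO. PDK4 mRNA measured by qRT-PCR, normalized to ACTB, GAPDH and POLR2A; bidirectional fit versus DMSO.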

Read-out in assay [18]: Keratin 19 (KRT19), KRT19 (gene 3880)
Kind of assay: LTEA_HepaRG_KRT19: Life Technologies and Expression Analysis (LTEA) Assay for Keratin 19 (KRT19) using HepaRG (AID 2283512). In short, it runs like this:
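Differentiated HepaRG cells in serum-free induction medium, exposed 48 h in duplicate to 8 half-log concentrations up to 100 uM in 0.5% DMSO. KRT19 mRNA by qRT-PCR, normalized to ACTB, GAPDH, POLR2A; bidirectional fit vs DMSO.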

Read-out in another assay: MYC, MYC (gene 4609)
Kind of assay: LTEA_HepaRG_MYC: Life Technologies and Expression Analysis (LTEA) Assay for MYC using HepaRG (AID 2283518). Put shortly: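 Differentiated HepaRG cells exposed 48 h in serum-free induction medium to 8 concentrations (top 100 uM, half-log steps; 0.5% DMSO), duplicate. MYC mRNA measured by Fluidigm qRT-PCR, normalized to ACTB, GAPDH, POLR2A; bidirectional fit versus DMSO.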

Read-out in assay [19]: Nuclear factor NF-kappa-B p105 subunit (Homo sapiens) (UniProt P19838)
Kind of assay: LTEA_HepaRG_NFKB1: Life Technologies and Expression Analysis (LTEA) Assay for Nuclear Factor Kappa B Subunit 1 (NFKB1) using HepaRG (AID 2283521).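 On outcome: TaqMan qRT-PCR transcript normalised to ACTB GAPDH and POLR2A housekeeping genes.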 Put shortly: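 NFKB1 transcript was measured by TaqMan qRT-PCR on Fluidigm arrays, normalised to three housekeeping genes and fitted in both directions against 0.5% DMSO. HepaRG cells were dosed in duplicate for 48 h in serum-free induction medium, eight half-log steps from 100 uM.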

Chain of Nuclear factor NF-kappa-B p105 subunit (Homo sapiens) (P19838 whole entry, looked up): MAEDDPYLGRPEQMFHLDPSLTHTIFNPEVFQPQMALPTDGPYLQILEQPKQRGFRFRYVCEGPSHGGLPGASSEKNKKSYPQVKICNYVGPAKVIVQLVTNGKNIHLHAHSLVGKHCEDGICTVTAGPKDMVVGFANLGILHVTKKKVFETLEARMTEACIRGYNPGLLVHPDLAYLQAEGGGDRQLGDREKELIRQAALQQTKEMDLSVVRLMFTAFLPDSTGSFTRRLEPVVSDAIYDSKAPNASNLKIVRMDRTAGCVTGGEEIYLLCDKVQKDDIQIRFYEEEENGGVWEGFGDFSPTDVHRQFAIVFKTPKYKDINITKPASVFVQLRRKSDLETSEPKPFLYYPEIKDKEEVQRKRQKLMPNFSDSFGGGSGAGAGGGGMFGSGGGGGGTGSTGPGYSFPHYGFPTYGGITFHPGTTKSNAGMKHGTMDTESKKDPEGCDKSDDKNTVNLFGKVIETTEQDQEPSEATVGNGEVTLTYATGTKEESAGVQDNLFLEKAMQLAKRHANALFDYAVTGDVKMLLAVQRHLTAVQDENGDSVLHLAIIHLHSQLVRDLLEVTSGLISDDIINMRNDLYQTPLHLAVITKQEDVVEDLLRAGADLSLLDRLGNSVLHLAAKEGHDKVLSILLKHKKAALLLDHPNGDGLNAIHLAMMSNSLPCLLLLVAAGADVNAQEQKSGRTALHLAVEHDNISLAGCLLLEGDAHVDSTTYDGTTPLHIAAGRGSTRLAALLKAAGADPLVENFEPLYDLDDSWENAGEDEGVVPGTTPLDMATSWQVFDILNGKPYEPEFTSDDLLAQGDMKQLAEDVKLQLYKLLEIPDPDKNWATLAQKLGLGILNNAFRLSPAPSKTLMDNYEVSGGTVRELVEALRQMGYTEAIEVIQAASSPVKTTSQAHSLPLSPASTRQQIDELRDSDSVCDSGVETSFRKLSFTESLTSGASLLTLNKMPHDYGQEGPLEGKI

For `CC(C)(C)c1csc(-c2cc3cc(OCc4ccccc4CC(=O)O)ccc3o2)n1`, the AC50 was 12.4 µM (active) in assay [1]; 32.2 µM (active) in assay [3]; 81.3 µM (active) in assay [4]; 50 µM (active) in assay [5]; 78.9 µM (active) in assay [7]; 25.1 µM (active) in assay [8]. Further, the AC50 in [9] is 81.8 µM (active); in assay [10] it was 90.7 µM (active); in assay [11], 32.8 µM (active); in assay [12], 85.6 µM (active); in assay [13] it was 50 µM (active); in assay [14], 85.2 µM (active). Besides, the results for the AC50 in [15], in [16] and in assay [17] were 80.1 µM (active), 25 µM (active) and 12 µM (active), respectively. The result in assay [2] and in assay [6] was inactive.

For the compound `CC[C@@H]1C[C@H](N(Cc2cc(C(F)(F)F)cc(C(F)(F)F)c2)C(C)=O)c2cc(C(F)(F)F)ccc2N1C(=O)OC(C)C`, the half-maximal activity concentration (AC50) is 5.09 µM (active) in assay [1] and 11.6 µM (active) in assay [13]. Further, the call in assay [2], in assay [3], in assay [4], in [5], in assay [6] and in assay [18] was inactive. The outcome in assay [7] was “inactive”; in assay [8], “inactive”; in assay [9], “inactive”; in [10] it was “inactive”; in [11] it was “inactive”; with MYC, MYC (gene 4609), “inactive”. Also, the compound was called inactive in [12], in assay [19], in [14], in [15], in [16] and in assay [17].

For `CCN(CC)C(=O)c1cc(S(=O)(=O)Cc2ccccc2)c(N2CCC(c3ccccc3)CC2)cc1N(CC)CCN(C)C`, the outcome in assay [1] is “inactive”; in assay [5], “inactive”; in assay [6] it was “inactive”; in [8] it was “inactive”; in the assay with MYC, MYC (gene 4609), “inactive”; in [12] it was “inactive”. For the same compound, the call in assay [13], in assay [14], in assay [16] and in assay [17] was inactive. The AC50 is 19 µM (active) in assay [2]; 32.2 µM (active) in assay [3]; 36.3 µM (active) in assay [4]; 30.4 µM (active) in assay [7]; 31.6 µM (active) in [9]; 30.5 µM (active) in [10]. For the same compound, the half-maximal activity concentration (AC50) in assay [11] is 30.5 µM (active); in assay [19] it was 28.1 µM (active); in [15] it was 22.9 µM (active).
